Results on 108 sequences are retold here after PubChem BioAssay AID1347426 (Functional Genomics Laboratory (NCATS/FGL), 2020).

In all, about 31,000 sequences went through this assay and about 1,400 (4.5%) were called active.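 Rule for the calls: active = median seed-adjusted z-score above 1 or below -1; inactive = the rest.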 Only a selection was taken, and actives are over-represented in it overall.

This test in a line: Novel Modifiers of Survival Motor Neuron (SMN) Protein: Gene Identification via Genome-wide siRNA Screen.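 Note: luminescence tracks full-length SMN protein made from the SMN2 reporter.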 The settings on record: HEK293T SMN2-luciferase reporter, siRNA knockdown, 72 h; actives lie on both sides. In a few lines:
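HEK293T cells stably carrying an SMN2 promoter/splicing cassette–luciferase reporter were reverse-transfected with 1 pmol siRNA per well (druggable-genome library, 3 siRNAs per gene) and grown 72 h at 37 °C. Luminescence, normalized to negative-control siRNA and log10-transformed, was scored as MAD.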
A general note: In a reporter assay the amount or activity of a reporter protein is the signal.
For CUUUCAUCUCUAAAACUGATT against LHX3, the median seed-adjusted z-score was 0.622 (inactive).

Regarding GGAGUGCACGAGACAUUCATT against FAH, the median seed-adjusted z-score was -0.0836 (inactive).

With GGUGCUACGUUAGACCAGUTT against SNRPA1, the median seed-adjusted z-score is -2.71 (active).

Consider GAUGUAAACCCUGAACUAATT against CSRP2, for which the median seed-adjusted z-score was -0.829 (inactive).

With CGGCAAGAGUGUCCAGUAUTT against RNF5, the median seed-adjusted z-score is -0.0342 (inactive).

Turning to GCACAGAUGAAGCCCGCUUTT against ARL11, the median seed-adjusted z-score is 1 (active).

Turning to GCAUCAACGCGGGAUUCCATT against TFAP4, the median seed-adjusted z-score was -0.0515 (inactive).

Consider CUUCCUGGGUGUAAUGUUATT against IGSF1, for which the median seed-adjusted z-score was 0.258 (inactive).

For GGAAAUCCAUCUACCGCUATT against SORL1, the median seed-adjusted z-score was 0.357 (inactive).

As to CGAUCGUCUUCUGAUCAAATT against DPYSL2, the median seed-adjusted z-score was -0.569 (inactive).

Regarding GACCCAUGGUAAAAUGCAATT against TWIST1, the median seed-adjusted z-score is -0.159 (inactive).

CGCUUUUCGUUGUAAAUAUTT against NKX2-2: the median seed-adjusted z-score was -0.0805 (inactive).

As to GCAGUUAACACUCAAGGAATT against MKKS, the median seed-adjusted z-score is 1.03 (active).

On to CCAUAACGGUGGAUGAGUATT against MPPED2, for which the median seed-adjusted z-score is 0.418 (inactive).

Take GGCUAUUACUCAGUACAGATT against TLN1: the median seed-adjusted z-score was -0.0619 (inactive).

For AAACAUUAUUUACCAUUCATT against ZNF439, the median seed-adjusted z-score is -0.26 (inactive).

Regarding GACGCGGUAUGUAGACAUATT against NAT8B, the median seed-adjusted z-score was 0.206 (inactive).

For CUUCAUAUCUCUUUACGUATT against PIGW, the median seed-adjusted z-score was -0.242 (inactive).

On to CGAGUGGACCUACGAGGAATT against ARID3C, for which the median seed-adjusted z-score was -1.32 (active).

GCUCAUCGUGGGUCUCCUATT against POR: the median seed-adjusted z-score was 0.189 (inactive).

As to GCAUGUCUCUAAUAUUCCUTT against RBM9, the median seed-adjusted z-score was 0.895 (inactive).

In the case of CAGGUUAUCGUGUGAAGGATT against TNFRSF14, the median seed-adjusted z-score is 0 (inactive).

As for GGACUCUACCUGACAGAAATT against CAPN13, the median seed-adjusted z-score was 0.208 (inactive).

Take GCCUAUUCAUCGGAAGGUATT against SENP2: the median seed-adjusted z-score is 0 (inactive).

For GGACAUUUGCAUACUCCUATT against PPP1R14D, the median seed-adjusted z-score is 0 (inactive).

As to GUGACUAUGAGCUCAAAUATT against RAVER1, the median seed-adjusted z-score is -0.0873 (inactive).

CAACUAGUGCAACCAGUAATT against ZNF207: the median seed-adjusted z-score was -3.1 (active).

Regarding GGAAGGCUUUUAGCAAUGATT against ZNF570, the median seed-adjusted z-score is 0.662 (inactive).

For the sequence CAUCAAAGAUUGCACUUCATT against TOMM34, the median seed-adjusted z-score is -0.503 (inactive).

On to GCCUGACAGUGGUAUACAATT against COPZ1, for which the median seed-adjusted z-score was -1.02 (active).

With GCAUCACCAUCCUUCCGCATT against BACE1, the median seed-adjusted z-score was -0.537 (inactive).

As for AGGAGUCCCUAAUGCUACATT against TRIM74, the median seed-adjusted z-score is 0.0932 (inactive).

As for GUAACUUCCUAUUCACCAATT against EPAS1, the median seed-adjusted z-score is -0.166 (inactive).

Regarding GGAAGAUUACAACCGAACATT against ARHGEF12, the median seed-adjusted z-score is 0.136 (inactive).

Regarding ACUGGGCUCUCUUUACCUATT against DBNL, the median seed-adjusted z-score is 0.398 (inactive).

In the case of CUAUAAAUGUAAACGAUGUTT against ZNF442, the median seed-adjusted z-score was 1.06 (active).

As for GGAUGGUCGGAUUCUGAAATT against ITPKC, the median seed-adjusted z-score is 0.218 (inactive).

On to GGAACAUAGUCUUCAGGUATT against KIF20A, for which the median seed-adjusted z-score is 0.906 (inactive).

With GGUCCAUCCAAAUUGUGGATT against CYP21A2, the median seed-adjusted z-score is -0.26 (inactive).

Consider CAGCUGCAAUUCUAGCUAATT against RETSAT, for which the median seed-adjusted z-score is -1.7 (active).

Regarding GCAGAUCACAUGAAGAGAATT against DHX38, the median seed-adjusted z-score was -0.723 (inactive).

For GGACCUUGGAUUAUCUGAATT against YME1L1, the median seed-adjusted z-score was 0.131 (inactive).

With CUCUGGAUUUUGAUAGUUUTT against PPARGC1A, the median seed-adjusted z-score was -0.0953 (inactive).

For GCCUACUUCAUUCAUCAUATT against KSR1, the median seed-adjusted z-score was 0.0873 (inactive).

Turning to GAAGGUGGAUUGCAACAAATT against GPX6, the median seed-adjusted z-score is 0.35 (inactive).

For CUAUUUCCCUGCCUUCGAATT against GSTA3, the median seed-adjusted z-score is 0.334 (inactive).

On to CUUUGACAGUGUUCGUGAATT against SGOL2, for which the median seed-adjusted z-score was 0.114 (inactive).

As to GACUGGAAAUGAUUCGAGATT against RTCD1, the median seed-adjusted z-score is 0.0794 (inactive).

Consider UGAAGAUGAGGGACCCUAATT against LOXL4, for which the median seed-adjusted z-score is -0.591 (inactive).

As to UCGUUUUUACAGAUGUUAATT against SAP18, the median seed-adjusted z-score is 2.14 (active).

GGACCCAGUAUUUCAGGAATT against SFXN4: the median seed-adjusted z-score was -0.174 (inactive).

GGACCUGAUUGAUGCCGUCTT against PYCR1: the median seed-adjusted z-score is -0.171 (inactive).

With GAUCAGGUGCUGUUCCAUATT against DGAT2L3, the median seed-adjusted z-score was 0.247 (inactive).

With GAUCCAUACUUGGAUGAUATT against PAIP1, the median seed-adjusted z-score was -0.0178 (inactive).

As for CAAUCCAUGUCAUAGGGAATT against ZNF702, the median seed-adjusted z-score is 0.204 (inactive).

For the sequence GGAAAUCUCGGAGAUCACATT against MLYCD, the median seed-adjusted z-score is -0.154 (inactive).

As for GCCCUGAUUUGUGCAAUGATT against PPP1R16B, the median seed-adjusted z-score is -0.892 (inactive).

As for ACAGCCGCAUGAACAAGGATT against B3GNT7, the median seed-adjusted z-score was -1.05 (active).

For the sequence GUACAAUACAAACACUUAATT against ORC4L, the median seed-adjusted z-score was -0.286 (inactive).

On to GAAAACCCUUGUAAGUAUATT against ZNF354A, for which the median seed-adjusted z-score was 0.401 (inactive).

CCACUUUACCCACUACCCATT against ISX: the median seed-adjusted z-score is 1.99 (active).

Take AGAUCGUGGUGCAUCCAUATT against ELA1: the median seed-adjusted z-score was 0.687 (inactive).

Take GAUACGUUCUGCAAUGUUATT against EPYC: the median seed-adjusted z-score is 0.00264 (inactive).

Consider GAAACGCAAGGGUACAGAATT against RUVBL2, for which the median seed-adjusted z-score is -0.0764 (inactive).

GGCCCAUAUUCAUCUGCUATT against STYX: the median seed-adjusted z-score was 0.694 (inactive).

In the case of GCGCUUUGGAGAUCCGAGATT against KLC3, the median seed-adjusted z-score was -0.156 (inactive).

With CGCCUUUCAUUUUUGCUGATT against TGM1, the median seed-adjusted z-score was -0.286 (inactive).

Regarding CUACCAUGGUGUACCAACATT against QRICH1, the median seed-adjusted z-score is -1.04 (active).

With GGACCACAAUGUACGGAAATT against ATP13A5, the median seed-adjusted z-score was 0.241 (inactive).

As to GGAGAGAGCGUGUCCUACATT against SIRPA, the median seed-adjusted z-score was -0.153 (inactive).

Take GGGCGAGCAUUUUCGAGAATT against USP7: the median seed-adjusted z-score is 0.105 (inactive).

As for GAAAGAUGCAAAAGACAAATT against SFPQ, the median seed-adjusted z-score was -1.15 (active).

CCGUCACAGUAGAGACUAUTT against LRRC4C: the median seed-adjusted z-score is -0.122 (inactive).

For UCUGCUAUUUGGUCCUGAATT against TOMM34, the median seed-adjusted z-score is -0.503 (inactive).

As for GCAAUGAACACCAUCCGAATT against KEAP1, the median seed-adjusted z-score was 0.207 (inactive).

GGAAAGGUCUAGAUCAGGATT against SEL1L2: the median seed-adjusted z-score was -0.342 (inactive).

Consider CCGUGAACCCAGAACAGUATT against PIP4K2A, for which the median seed-adjusted z-score is 0.469 (inactive).

Consider CUGGAACAGUGUACCCAAATT against CD2AP, for which the median seed-adjusted z-score is 0.113 (inactive).

As to GGCUCUACGGUUUCAAGAUTT against CSNK2B, the median seed-adjusted z-score was -1.62 (active).

Regarding GCAUCUACGUGGGUAACUUTT against SFRS1, the median seed-adjusted z-score was -1.66 (active).

As to CGAAAUACGUGGAACUCAUTT against ACE, the median seed-adjusted z-score is 0.0874 (inactive).

GGAACAUUCCGACCUACAATT against PTDSS2: the median seed-adjusted z-score is 0.0941 (inactive).

In the case of GCGUGAUCCUUGCCUCUAATT against GDPD4, the median seed-adjusted z-score was 0.0109 (inactive).

GCAACUACGUUGACUUCUATT against CTNND2: the median seed-adjusted z-score was -0.0491 (inactive).

Turning to CCAACUAUCAGUGACCGUATT against CYP17A1, the median seed-adjusted z-score is -1.39 (active).

Take CGAGUAUGGUUUCCGCAAATT against UHMK1: the median seed-adjusted z-score was -0.269 (inactive).

On to CUUUGUCUAUGUCACCAUUTT against IMP5, for which the median seed-adjusted z-score is 0.559 (inactive).

For GUUUGAGUGUGACACCUGUTT against ZNF71, the median seed-adjusted z-score is -0.0193 (inactive).

For GGCAUGACCUCAUCACAGUTT against RNASE7, the median seed-adjusted z-score is 1.07 (active).

With GGUUUUGCACAGCGAGGAATT against B3GALT4, the median seed-adjusted z-score was 0.233 (inactive).

For GCCUGGAUGCUAAUCAAGATT against S100A12, the median seed-adjusted z-score was 0.346 (inactive).

On to CAACUUUGAGGUAAAGUCATT against PRPF19, for which the median seed-adjusted z-score is -0.485 (inactive).

CACCAGACAUCAAAAUCAATT against ATF7: the median seed-adjusted z-score was 0.903 (inactive).

For the sequence UCACGGCUCUGUUGAAUGUTT against DUSP4, the median seed-adjusted z-score was -0.176 (inactive).

On to AACAGUAUCUUUCAGAAUATT against TMPRSS5, for which the median seed-adjusted z-score is 1.25 (active).

With GGCAUGAAGUGAAGGAUGATT against ZNF134, the median seed-adjusted z-score was -0.0978 (inactive).

Regarding GGACUAAAACUUUAAACUATT against POU4F2, the median seed-adjusted z-score is 1.46 (active).

For GCUAUGGUGCUGUCGCUUATT against RHOXF2, the median seed-adjusted z-score is -0.331 (inactive).

On to GAAUCUACCUUGCUGCUCATT against G6PC, for which the median seed-adjusted z-score is -0.628 (inactive).

In the case of AGACUUUAAGGAGAAAACATT against YAF2, the median seed-adjusted z-score is 0 (inactive).

For the sequence CCAGACAGGAGGAACCAUATT against HDAC11, the median seed-adjusted z-score is 0.259 (inactive).

Consider GGCUGGACAGUAAUUCAGATT against ANGPTL4, for which the median seed-adjusted z-score was 1.37 (active).

Take GCCUCAAGGUUCACCUGAATT against PRDM1: the median seed-adjusted z-score was -0.16 (inactive).

GGGUCUUACUGAUUCCACATT against A4GNT: the median seed-adjusted z-score is 0.213 (inactive).

For the sequence CAACCUUUCACUGCAAUGATT against NAT8, the median seed-adjusted z-score is -0.228 (inactive).

Turning to GGAUUAUUUCUGGUUCCUATT against ATP8A2, the median seed-adjusted z-score is 0 (inactive).

Take CGCUUAAGCCUUCCAACAATT against POLR2A: the median seed-adjusted z-score was -3.81 (active).

Consider CAGGCUACAGUGAACAGAATT against GNL1, for which the median seed-adjusted z-score was 0.154 (inactive).
